Assay [1] relates to W2. In words: qHTS profiling for inhibitors of Plasmodium falciparum proliferation (AID 504749).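 Further: 0% = DMSO vehicle and full inhibition = artemisinin control; nearly all actives have a fitted effect of over 60% in size.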 Conditions: P. falciparum in erythrocytes, SYBR Green DNA, 72 h; series mostly up to 28.7 µM. The gist of the method:
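SYBR Green fluorescence of parasite DNA, read after lysis and overnight dark incubation, measured growth over 72 h in erythrocyte culture at 0.3% parasitemia and 2.5% hematocrit. Data normalised to DMSO and 0.29 uM artemisinin, with plate-drift correction.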

For assay [2], the system named is CRL-7250. In words: Cytotoxic Profiling of Annotated Libraries Using Quantitative High-Throughput Screening (AID 1296008). Further: nearly all actives have a fitted effect of over 60% in size. Further: potency means the concentration at half of the fitted maximal effect. On max response: on the % scale 0 is the no-effect control and ±100 the full control effect. Conditions: Five cell lines viability, CellTiter-Glo ATP luminescence, 48-72 h; max response: stronger effect = lower value. In outline:
(§1)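 Cytotoxicity was measured as CellTiter-Glo ATP luminescence, read after 10 min at room temperature. Compound treatment of the cells lasted 48 or 72 hr at 37 degrees Celsius in a qHTS format.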

Assay [3] relates to HaCat. Described as above. Conditions: Five cell lines viability, CellTiter-Glo ATP luminescence, 48-72 h; max response: stronger effect = lower value. In outline: as §1
The subject of assay [4] is KB-3-1. The description is as above. Conditions: Five cell lines viability, CellTiter-Glo ATP luminescence, 48-72 h; max response: stronger effect = lower value. In outline:
as §1

Assay [5] concerns NIH3T3. Described as above. Conditions: Five cell lines viability, CellTiter-Glo ATP luminescence, 48-72 h; max response: stronger effect = lower value. In outline:
as §1
In general terms: In ATP-based viability assays light output follows the ATP content of the culture.

The test system of assay [6] is HACAT. Kind of assay: qHTS assay to identify novel small-molecules to repurpose for Merkel cell carcinoma treatment (AID 1296009). Further: nearly all actives have a fitted effect of over 60% in size. Further: potency means the concentration at half of the fitted maximal effect. On activity change, negative = cytotoxicity: on the % scale 0 is the no-effect control and ±100 the full control effect. Conditions: MCC and control cell lines, CellTiter-Glo viability, 72 h; at 44.8 µM (top of the series) unless noted. In outline:
(§2)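 Cell viability, measured as CellTiter-Glo luminescence, was normalized between DMSO and no-cell wells. The cells had been exposed to 8- or 11-point compound dilutions for 72 hr at 37 degree celsius.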
For orientation: In qHTS, concentration-response curves come from the screen itself.

Assay [7] has as its system HEK293T. The assay is described as above. Conditions: MCC and control cell lines, CellTiter-Glo viability, 72 h; at 44.8 µM (top of the series) unless noted. In outline:
as §2

Assay [8] concerns MCC-13. The description is as above. As to conditions: MCC and control cell lines, CellTiter-Glo viability, 72 h; series mostly up to 46 µM. The gist of the method: as §2
For assay [9], the system named is MCC-26. The description is as above. As to conditions: MCC and control cell lines, CellTiter-Glo viability, 72 h; series mostly up to 46 µM. In outline:
as §2

Assay [10] concerns MKL-1. The assay is described as above. As to conditions: MCC and control cell lines, CellTiter-Glo viability, 72 h; series mostly up to 46 µM. The gist of the method:
as §2

Assay [11] concerns MKL-2. The assay is described as above. As to conditions: MCC and control cell lines, CellTiter-Glo viability, 72 h; series mostly up to 46 µM. In outline: as §2
For assay [12], the system named is NIH3T3. The description is as above. Conditions: MCC and control cell lines, CellTiter-Glo viability, 72 h; series mostly up to 44.8 µM. In outline:
as §2

Assay [13] has as its system UISO. Described as above. Conditions: MCC and control cell lines, CellTiter-Glo viability, 72 h; series mostly up to 46 µM. In outline:
as §2

Assay [14] concerns WaGa. The assay is described as above. As to conditions: MCC and control cell lines, CellTiter-Glo viability, 72 h; series mostly up to 46 µM. The gist of the method:
as §2

In assay [15] the test system is C33A. Kind of assay: Primary qHTS to identify gynecologic anti-cancer compounds using libraries of approved drugs and bioactive compounds (AID 1345084). Further: nearly all actives have a fitted effect of over 55% in size. Further: potency means the concentration at half of the fitted maximal effect. On activity change, negative = cytotoxicity: on the % scale 0 is the no-effect control and ±100 the full control effect. As to conditions: Gynecologic cancer cell panel viability, ATPlite luminescence, 48 h; series mostly up to 57.5 µM. The gist of the method: (§3)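 Cells, 1,000 per well, were allowed to settle for 16 h at 37 C before compound addition. Five concentrations were tested for 48 h, and viability was read by ATPlite luminescence after 15 min at room temperature.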

Assay [16] relates to CASKI. The description is as above. Conditions: Gynecologic cancer cell panel viability, ATPlite luminescence, 48 h; series mostly up to 57.5 µM. In outline:
as §3

Assay [17] relates to Es-2. The assay is described as above. Conditions: Gynecologic cancer cell panel viability, ATPlite luminescence, 48 h; series mostly up to 57.5 µM. The gist of the method: as §3
Assay [18] concerns HeLa. The description is as above. As to conditions: Gynecologic cancer cell panel viability, ATPlite luminescence, 48 h; series mostly up to 57.5 µM. The gist of the method: as §3
Assay [19] deals with HEK293. Kind of assay: Cytotoxic Profiling of Annotated Libraries Using Quantitative High-Throughput Screening (AID 1296008). Further: nearly all actives have a fitted effect of over 60% in size. Further: potency means the concentration at half of the fitted maximal effect. On max response: on the % scale 0 is the no-effect control and ±100 the full control effect. As to conditions: Five cell lines viability, CellTiter-Glo ATP luminescence, 48-72 h; max response: stronger effect = lower value. In outline:
as §1

Assay [20] has as its system CAOV3. Kind of assay: Primary qHTS to identify gynecologic anti-cancer compounds using libraries of approved drugs and bioactive compounds (AID 1345084). Further: nearly all actives have a fitted effect of over 55% in size. Further: potency means the concentration at half of the fitted maximal effect. As to conditions: Gynecologic cancer cell panel viability, ATPlite luminescence, 48 h; series mostly up to 57.5 µM. In outline: as §3

Values joined by “and” are separate entries in the source; they are usually repeats but may differ in a detail not shown here. Equal entries are not always repeated. Inconclusive results are not listed. The source holds several records for some structures; these can differ, active in one and inactive in another. Active and inactive are the calls of the source. The call rests on the fitted dose curve; in most records, active means well fitted curve in the direction sought with a large enough effect; inconclusive means small, poorly fitted or top-dose-only effect, or another doubt; inactive means no such curve, though single readings can be large; an effect the other way counts as inactive or inconclusive.

Consider `CS(=O)(=O)c1ccc(C2=C(c3ccccc3)C(=O)OC2)cc1`, for which the Potency result in [1], in assay [8], in [9], in assay [10], in assay [11] and in [12] was “inactive” throughout. Moreover, the Potency result in assay [13], in assay [14], in assay [15], in [16], in assay [17] and in [18] was “inactive” throughout. Moreover, the max response is 3.58% (inactive) and 2.56% (inactive) in assay [2]; -5.92% (inactive) in [3]; 20.7% (inactive) and -2.3% (inactive) and -12.9% (inactive) in [4]; -4.55% (inactive) in [5]. Besides, the result in [3], in assay [5], in [6] and in assay [7] was inactive.

For `COc1ccc(-c2nc3ccc(C4=NNC(=O)CC4C)cc3[nH]2)cc1` (centres undefined), in [2], the result was inactive. For the same compound, the Potency in assay [19] is 18.8 µM (active) and 23.1 µM (active); in assay [20], 17.8 µM (active) and inactive. Further, in assay [4], the max response is -4.82% (inactive). The Potency result in assay [9], in assay [15] and in [17] was “inactive” in each case.

`Cc1cnc(Nc2cccc(CN3CCOCC3)c2)nc1Nc1cccc(S(=O)(=O)NC(C)(C)C)c1`: the call in assay [2], in [3], in [6] and in assay [7] was inactive. Further, the values for the max response in assay [3], in assay [4] and in assay [5] were -19.2% (inactive), 6.82% (inactive) and -17.3% (inactive), respectively. For the same compound, in [4], the Potency was 2310 nM (active). Also, the Potency entry in [8], in assay [9], in [10], in [11], in assay [13] and in assay [14] was “inactive” in each case. Besides, the Potency entry in assay [15] and in assay [17] was “inactive” in each case.

Regarding `CN(C)CCN(C)C(=O)c1ccc(NC(=O)Nc2ccc(-c3nc(N4CCOCC4)c4ccn(CC(F)(F)F)c4n3)cc2)cc1`, the Potency in assay [2] is 66.2 nM (active); in [4] it was 1.5 nM (active); in [5], 59 nM (active); in assay [13] it was 0.105 µM (active). For the same compound, in assay [19], the max response is -108% (inactive). Also, the Potency result in assay [8] was “inactive”.

With `CN1CC(=O)NC1=NC(=O)Nc1cccc(Cl)c1`, the max response was -9.31% (inactive) in assay [2], -3.54% (inactive) in assay [19], 5.76% (inactive) in assay [4] and -5.12% (inactive) in assay [5]. Moreover, the Potency result in assay [8], in assay [9], in assay [13] and in assay [14] was “inactive” in each case.

Regarding `CC[C@H](CC#N)OC(=O)N[C@@H](C)c1cccc(NC(=O)Nc2ccc(-c3cnco3)c(OC)c2)c1`, the Potency is 1.66 µM (active) and 1.03 µM (active) in assay [2]; 0.418 µM (active) in assay [19]; 1.32 µM (active) and 1.64 µM (active) in assay [4]; 1.18 µM (active) and 1.3 µM (active) in [5]; 4.18 µM (active) in assay [8]; 1.78 µM (active) in assay [17]. The Potency entry in assay [20] is “inactive”.

Take `Cc1cccc(Nc2nc(N[C@@H]3CCCC[C@H]3N)ncc2C(N)=O)c1`: the compound was classed as inactive in [2]. Further, the Potency in assay [19] is 14.8 µM (active). Moreover, in [3], the max response is -5.8% (inactive). Besides, the Potency result in [8], in [11], in assay [13] and in assay [14] was “inactive” each time.

For `C[C@@H](N)c1ccc(C(=O)Nc2ccnc3[nH]ccc23)cc1`, the max response in assay [2] was -24.2% (inactive). Also, the Potency in [19] is 23.1 µM (active); in assay [3], 18.4 µM (active); in assay [5] it was 23.5 µM (active) and 16.4 µM (active); in [18], 17.8 µM (active). Also, the Potency entry in assay [9], in assay [10] and in assay [11] was “inactive” throughout.

As to `CC[C@]1(O)C[C@H]2CN(CCC3=c4ccccc4=N[C]3[C@@](C(=O)OC)(c3cc4c(cc3OC)N(C)[C@H]3[C@@](O)(C(N)=O)[C@H](O)[C@]5(CC)C=CCN6CC[C@]43[C@@H]65)C2)C1`, the Potency was 93.5 nM (active) in assay [2]; 0.0166 µM (active) in [19]; 5.9 nM (active) in assay [4]; 0.0037 µM (active) in [10]; 0.0469 µM (active) in assay [11]. For the same compound, in assay [3], the max response is -10.4% (inactive).

For the compound `Cc1ccc(C(=O)N(CCCN)[C@@H](c2nc3cc(Cl)ccc3c(=O)n2Cc2ccccc2)C(C)C)cc1`, the max response in [2] was -35.4% (inactive); in assay [19], -91.6% (inactive); in assay [5], -42.8% (inactive). The figures for the Potency in assay [4] and in assay [8] were 0.8 nM (active) and 0.0296 µM (active), respectively. In [13], the Potency result was “inactive”.

`O=C(c1ccc(F)c(F)c1Nc1ccc(I)cc1F)N1CC(O)([C@H]2CCCCN2)C1`: the Potency in assay [2] was 2960 nM (active); in [19], 26.4 µM (active); in assay [3], 7.43 µM (active); in [5] it was 8330 nM (active). The Potency result in assay [9], in [10], in [13] and in assay [14] was “inactive” in each case.

Take `CN(C(Cc1ccc(OS(=O)(=O)c2cccc3cnccc23)cc1)C(=O)N1CCN(c2ccccc2)CC1)S(=O)(=O)c1cccc2cnccc12` (centres undefined): the max response is 0.636% (inactive) in [2], -3.12% (inactive) in assay [4] and -12.5% (inactive) in assay [5]. The Potency in assay [19] was 5.26 µM (active); in assay [13], 7.43 µM (active). For the same compound, the Potency entry in assay [8], in assay [9] and in [10] was “inactive” each time.

`Cc1cnc(CNC(=O)c2c(=O)c3ccc(N4CCCN(C)CC4)nc3n3c2sc2ccccc23)cn1`: the max response in [2] is -36.5% (inactive) and -21.3% (inactive); in assay [3], -24.1% (inactive). For the same compound, in assay [19], the Potency is 0.0512 µM (active). The Potency result in assay [8], in assay [9], in assay [10] and in [11] was “inactive” throughout. The activity change, negative = cytotoxicity in [15] was -22% [at 11.6 µM] (inactive); in [20] it was -1.16% [at 11.6 µM] (inactive); in [16], -0.786% [at 11.6 µM] (inactive); in [17], -19% [at 11.6 µM] (inactive); in [18], -13.6% [at 11.6 µM] (inactive).

For `O=C(CCCN1CCN(c2ccc(F)cc2)CC1)NC1c2ccccc2CSc2ccccc21` (centres undefined), the Potency in assay [2] was 8330 nM (active); in assay [19], 3.72 µM (active). In addition, the max response was -5.32% (inactive) in assay [3] and -3.67% (inactive) in assay [5]. The Potency entry in [9], in [15], in [16], in [17] and in assay [18] was “inactive” in each case.

With `C[C@@]1(C(=O)Nc2ccc(F)nc2)CCCN1c1nc(Nc2cc(C3CC3)[nH]n2)c2cccn2n1`, the Potency in assay [2] is 11.8 µM (active) and 11.6 µM (active); in [19], 3.72 µM (active); in assay [12], 4.61 µM (active); in [13] it was 0.0833 µM (active); in [14], 3.32 µM (active); in assay [16], 14.1 µM (active). Also, in [18], the Potency is 3.98 µM (active). For the same compound, the figures for the max response in assay [3] and in [4] were -23.7% (inactive) and -30.1% (inactive), respectively. In addition, the Potency entry in assay [15] and in assay [17] was “inactive” in each case.

(Values after PubChem BioAssay (NCATS).)
